From PubChem BioAssay AID651605 (National Center for Advancing Translational Sciences (NCATS), 2012) come the findings set out here.

Each structure is given as a SMILES string. Several values for one entry are separate records, joined by “and”; a condition that tells them apart may be missing. Equal values may be shown once. Results filed as inconclusive are left out. Activity calls are given as the source filed them. Calls follow the shape of the dose curve; as a rule, active = well fitted inhibition curve with a large enough effect; inconclusive = small, poorly fitted or top-dose-only effect; inactive = flat fitted curve, though single readings scatter.

The test deals with Ubiquitin carboxyl-terminal hydrolase 1 (Homo sapiens) (UniProt O94782). In words: Inhibitors of USP1/UAF1: SAR in Primary Assay. The note with it: Recombinant USP1/UAF1, Ub-Rhodamine cleavage fluorescence; series mostly up to 57.1 µM. The source says: Deubiquitinating enzymes (DUBs) are a class of enzymes that can cleave isopeptide bond formed between the C-terminal carboxylate of ubiquitin and a lysine side-chain amino group on the target protein. Among them, ubiquitin specific proteases (USPs) constitute the largest DUB family. Human USPs are emerging as promising targets for pharmacological intervention because of their connection to a number of human diseases, including prostate, colon and breast cancer (1, 2), pediatric acute lymphoblastic leukemia (3), and familial cylindromatosis (4). The advantage of inhibiting USPs lies in the potential specificity of therapeutic intervention that can lead to better efficacy and reduce nonspecific side effects. In a collaboration between the University of Delaware and the NIH Chemical Genomics Center, a high-throughput screen assay was developed to screen for USP1/UAF1 inhibitors (5). This assay was used to test the analogs that were synthesized based on SAR around the original hit. NIH Chemical Genomics Center [NCGC] NIH Molecular Libraries Probe Centers Network [MLPCN] MLPCN Grant: DA030552-01 Assay Submitter (PI): Zhihao Zhuang, University of Delaware 1. Priolo, C., et al. (2006) The isopeptidase USP2a protects human prostate cancer from apoptosis. Cancer Res 66, 8625-8632 2. Popov, N., et al. (2007) The ubiquitin-specific protease USP28 is required for MYC stability. Nat Cell Biol 9, 765-774 3. De Pitta, C., et al. (2005) A leukemia-enriched cDNA microarray platform identifies new transcripts with relevance to the biology of pediatric acute lymphoblastic leukemia. Haematologica 90, 890-898 4. Kovalenko, A., et al. (2003) The tumour suppressor CYLD negatively regulates NF-kappaB signalling by deubiquitination. Nature 424, 801-805 5. Chen, J., et al. (2011) Selective and cell-active inhibitors of the USP1/ UAF1 deubiquitinase complex reverse cisplatin resistance in non-small cell lung cancer cells. Chem Bio 18(11):1390-400.
Sequence of Ubiquitin carboxyl-terminal hydrolase 1 (Homo sapiens) (O94782 whole entry, looked up): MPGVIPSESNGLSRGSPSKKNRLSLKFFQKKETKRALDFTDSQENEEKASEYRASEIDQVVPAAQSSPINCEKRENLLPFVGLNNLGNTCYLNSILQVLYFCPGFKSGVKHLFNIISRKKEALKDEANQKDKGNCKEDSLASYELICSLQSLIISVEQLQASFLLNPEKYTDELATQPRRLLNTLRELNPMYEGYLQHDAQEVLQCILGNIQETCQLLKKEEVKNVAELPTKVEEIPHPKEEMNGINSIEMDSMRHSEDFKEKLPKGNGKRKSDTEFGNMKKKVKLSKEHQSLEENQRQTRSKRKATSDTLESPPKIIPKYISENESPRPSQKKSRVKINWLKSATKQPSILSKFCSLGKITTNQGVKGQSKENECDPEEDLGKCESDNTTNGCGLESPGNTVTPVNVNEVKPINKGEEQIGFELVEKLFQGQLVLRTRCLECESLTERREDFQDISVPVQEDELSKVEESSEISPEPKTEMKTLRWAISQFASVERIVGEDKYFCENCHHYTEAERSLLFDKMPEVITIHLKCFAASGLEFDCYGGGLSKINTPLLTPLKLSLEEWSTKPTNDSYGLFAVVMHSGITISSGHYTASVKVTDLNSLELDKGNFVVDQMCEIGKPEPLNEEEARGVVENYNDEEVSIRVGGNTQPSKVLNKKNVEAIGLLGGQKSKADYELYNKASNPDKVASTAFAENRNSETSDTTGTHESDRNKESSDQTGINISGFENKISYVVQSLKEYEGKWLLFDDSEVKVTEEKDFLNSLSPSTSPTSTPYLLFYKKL
3 microliters of reagents (buffer in columns 3 and 4 as negative control and 1nM USP1/UAF1 complex in columns 1, 2, and 5-48) are dispensed into Greiner black solid bottom 1536-well assay plates. Compounds are then transferred via Kalypsys pin tool equipped with 1536-pin array (10nl slotted pins, V&P Scientific, San Diego, CA). Following an incubation step of 15 min at room temperature, 1ul of Ub-Rho substrate (150nM final concentration) is added to initiate the reaction. The plates are immediately centrifuged at 1000 rpm for 15 seconds, and subsequently transferred to a ViewLux high-throughput CCD imager (PerkinElmer) wherein kinetic measurements of fluorescence are acquired using 480 nm excitation/540 nm emission filter set (6 reads every 60 seconds, see Table 1). All reagents are diluted in an assay buffer consisting of 50mM HEPES (pH 7.8), 0.5mM EDTA, 0.1 mg/ml BSA, 1mM TCEP, and 0.01% Tween-20.
In the case of `Cc1cnc(-c2ccccc2C(C)C)nc1NCC1CCN(C2COC2)CC1`, the Potency was 15200 nM (active).

For the compound `Cc1nc(-c2ccccc2C(C)C)nc(NCc2ccc(-c3cccnc3)cc2)c1C`, the Potency is 136 nM (active).

As for `Cc1cnc(-c2ccccc2C(C)C)nc1NCc1ccc(-c2ccc(F)nc2)cc1`, the Potency is 60.7 nM (active).

For the compound `Cc1cnc(-c2ccccc2C(C)C)nc1NCC1CCN(c2cnccn2)CC1`, the Potency was 121 nM (active).

Take `FC(F)(F)c1ccccc1-c1nc2c(c(NCc3ccc(-c4cccnc4)cc3)n1)CCC2`: the Potency was 681 nM (active).

Take `CC(C)c1ccccc1-c1nc2c(c(NCc3ccc(-c4cccnc4)cc3)n1)CCNC2`: the Potency was 482 nM (active).

For the compound `CC(C)c1ccccc1-c1ncc(F)c(NCc2ccc(-c3cccnc3)cc2)n1`, the Potency was 60.7 nM (active).

With `FC(F)(F)c1ccccc1-c1nc(NCc2ccc(-c3cccnc3)cc2)c2[nH]cnc2n1`, the Potency is 607 nM (active).

With `CC(C)c1ccccc1-c1nccc(NCc2ccc(-c3ccnc(C(F)(F)F)c3)cc2)n1`, the Potency is 764 nM (active).

For `Cc1cnc(-c2ccccc2CO)nc1NCC1CCN(c2cccnc2)CC1`, the Potency was 7640 nM (active).

On to `FC(F)(F)c1ccc(-c2ccc(CNc3nc(-c4ccccc4C(F)(F)F)nc4ccccc34)cc2)cn1`, for which the Potency is 4290 nM (active).

With `CC(C)c1ccccc1-c1ncc(F)c(NCc2ccc(-c3cccnc3)s2)n1`, the Potency is 242 nM (active).

On to `Cc1cnc(-c2ccccc2C(C)C)nc1N(C)Cc1ccc(-c2cccnc2)cc1`, for which the Potency is 681 nM (active).

As to `Nc1nc(NCc2ccc(-c3cccnc3)cc2)c2ccccc2n1`, the Potency result was “inactive”.

For the compound `Cc1cnc(-c2ccccc2C(C)C)nc1NCC1CCN(c2cccnc2)CC1`, the Potency is 48.2 nM (active).

On to `CSc1ccccc1-c1ncc(C)c(NCc2ccc(-c3cccnc3)cc2)n1`, for which the Potency was 541 nM (active).

Take `FC(F)(F)c1ccccc1-c1nc(NCc2ccc(-c3cccnc3)cc2)c2sccc2n1`: the Potency was 857 nM (active).

On to `Cc1cnc(-c2ccccc2CO)nc1NCc1ccc(-c2cccnc2)cc1`, for which the Potency was 8570 nM (active).

On to `CC(C)c1ccccc1-c1ncc(F)c(NCC2CCN(c3cnccn3)C2)n1` (stereo unspecified), for which the Potency is 4290 nM (active).

For the compound `CC(C)c1ccccc1-c1ncc(F)c(NC2(c3ccc(-c4cccnc4)cc3)CC2)n1`, the Potency was 38.3 nM (active) and 34.1 nM (active).

As to `CC(=O)c1ccccc1-c1ncc(C)c(NCc2ccc(-c3cccnc3)cc2)n1`, the Potency is 7640 nM (active).

With `N#Cc1cccc(-c2ccc(CNc3nc(-c4ccccc4C(F)(F)F)nc4ccccc34)cc2)c1`, the Potency is 2710 nM (active).

Turning to `Fc1cnc(-c2ccccc2C(F)F)nc1NCc1ccc(-c2ccn[nH]2)cc1`, the Potency is 1520 nM (active).

Consider `FC(F)(F)c1cccc(-c2nc(NCc3ccc(-c4ccnc(C(F)(F)F)c4)cc3)c3ccccc3n2)c1`, for which the Potency entry is “inactive”.

As for `CSc1cnc(-c2ccccc2C(C)C)nc1NCc1ccc(-c2cccnc2)cc1`, the Potency was 85.7 nM (active).

As for `Cc1cnc(-c2ccccc2OC(C)C)nc1NCc1ccc(-n2ccnn2)cc1`, the Potency was 429 nM (active).

Take `Cc1ccc(-c2ccc(CNc3nc(-c4ccccc4C(C)C)nc4ccccc34)cc2)cn1`: the Potency is 136 nM (active).

With `Cc1cnc(-c2ccccc2C(C)O)nc1NCc1ccc(-c2cccnc2)cc1` (stereo unspecified), the Potency was 1360 nM (active).

`CC(C)c1ccccc1-c1ncc(F)c(NCC2CCN(c3cccnc3)CC2)n1`: the Potency is 96.1 nM (active).

As for `FC(F)(F)c1ccccc1-c1nc(NCC2CCN(c3cccnc3)CC2)c2ccccc2n1`, the Potency is 607 nM (active).

For the compound `CC(C)c1ccccc1-c1nc(NCc2ccc(-c3cccnc3)cc2)c2cccn2n1`, the Potency was 215 nM (active).
